# TDP1 cell CPT: qHTS for Inhibitors of human tyrosyl-DNA phosphodiesterase 1 (TDP1): qHTS in cells in presence of CPT; chicken DT40 Tdp1-/-;hTDP1 cells + 20 nM CPT, ATP luminescence, 48 h; Potency, µM (highest dose often 46.2 µM), without a hit: at the highest dose activity change, negative = growth inhibition, hits mostly inhibitors; actives 12% (n = 420,000); note: nearly all actives have a fitted effect of over 55% in size
#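 Chicken DT40 Tdp1-/- cells stably complemented with human TDP1 were seeded at 400 cells/well in medium containing 20 nM camptothecin, exposed to pin-transferred compounds, and grown at 37 °C for at least 48 hr. Viability was read as ATP luminescence.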
# VP16 counter: VP16 counterscreen qHTS for inhibitors of ROR gamma transcriptional activity. Drosophila S2 Gal4-VP16 UAS-luciferase, luminescence, 20 h. Potency, µM (doses to about 53.6 µM), for inactives: at the top dose activity, negative = inhibition, most hits filed as inhibitors. actives 3.5% (n = 310,000). AID 2546, 2010;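 note: Gal4-VP16 expression switched on by copper sulfate through the metallothionein promoter; nearly all actives have a fitted effect of over 50% in size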
# TDP1 cell noCPT: qHTS for Inhibitors of human tyrosyl-DNA phosphodiesterase 1 (TDP1): qHTS in cells in absence of CPT; DT40 Tdp1-/- hTDP1 cells, no CPT, ATP luminescence, 48 h; AID 686978, 2013; actives 15% (n = 420,000); Potency, µM (series often up to 46.2 µM), for the others: top-dose activity change, negative = growth inhibition, hits mostly inhibitors; note: nearly all actives have a fitted effect of over 55% in size
#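 DT40 Tdp1-/-;hTDP1 cells, no CPT (DMSO vehicle only), 400 cells/well; compounds pin-transferred; ≥48 hr, 37 °C; CellTiter-Glo 30 min RT dark, luminescence read.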
# ELG1 DNA repair: qHTS screen for small molecules that inhibit ELG1-dependent DNA repair in human embryonic kidney (HEK293T) cells expressing luciferase-tagged ELG1; Potency, µM (top dose mostly 46.1 µM), for inactives: top-dose activity change, negative = inhibition, usual class: inhibitors; HEK293T ELG1-luciferase reporter, luminescence, 16 h; DNA damage induced by 5-fluorouridine; AID 504467, 2011; actives 2.3% (n = 330,000); note: nearly all actives have a fitted effect of over 55% in size
#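 HEK293T cells expressing luciferase-tagged ELG1 (2,000/well) received 5-Fluorouridine plus compound or DMSO for 16 hr at 37 °C. Luciferase was read by ONE-Glo luminescence after 30 min at room temperature.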
# RORgamma inh: qHTS for inhibitors of ROR gamma transcriptional activity. Drosophila S2 Gal4-RORgamma UAS-luciferase reporter, 20 h. AID 2551, 2010. Potency, µM (series often up to 53.6 µM), for the others: at the top dose activity change, negative = inhibition, usual class: inhibitors. actives 5.4% (n = 310,000). Nuclear receptor ROR-gamma (Mus musculus), P51450; note: nearly all actives have a fitted effect of over 60% in size
#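 Drosophila Schneider cells stably carrying a metallothionein-driven Gal4 DBD–ROR gamma fusion and a UAS-Photinus luciferase reporter were exposed to compound for 1 hr, then induced with copper sulfate (700 uM final) for 20 hr at ambient temperature before luminescence reading.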
# 12-LOX inh: Primary qHTS assay for inhibitors of human arachidonate 12S-lipoxygenase (ALOX12): Round 2 | Polyunsaturated fatty acid lipoxygenase ALOX12 (Homo sapiens), P18054 | purified 12hLO, xylenol orange hydroperoxide absorbance | Potency, µM (highest dose often 108 µM), inactives show at the highest dose activity change, negative = inhibition, hits mostly inhibitors | actives 1.1% (n = 580,000) | AID 1671190, 2021
#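 Purified human 12hLO at 150 nM in 25 mM Hepes, 0.01% Triton X-100, pH 7.0, preincubated 15 min at room temperature with compound. Reaction started with 40 uM arachidonic acid, 30 min at room temperature. Hydroperoxide measured by Fe-xylenol orange, 573/405 nm absorbance ratio.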
# Active calls of the source: *; ? = inconclusive; / = not tested or not shown. A selection: hits, their analogues and other compounds. The true share with any hit is near 15%. Calls come from the whole dose curve; as a rule, active = well fitted curve in the direction sought with a large enough effect; inconclusive = small, poorly fitted or top-dose-only effect, or another doubt; inactive = no such curve, though single readings can be large; an effect the other way counts as inactive or inconclusive. % is set by controls: 0 for no effect and ±100 for the full control effect; potency is the fitted concentration of half-maximal effect.
SMILES,TDP1 cell CPT,VP16 counter,TDP1 cell noCPT,ELG1 DNA repair,RORgamma inh,12-LOX inh
COc1cccc(C(=O)N2C(C(=O)NC(C)C)COC23CCN(C(=O)c2ccccc2F)CC3)c1 (stereo not drawn),/,/,/,/,/,2.3%
OCc1nc2ccccc2n1Cc1ccc(Cl)cc1,?,4.0%,?,-9.7%,24.2%,8.8%
COc1ccc(/C=C2/CSC/C(=C/c3ccc(OC)c(OC)c3)C2=O)cc1OC,4.11µM*,/,2.91µM*,/,/,-22.8%
CSc1cccc(Nc2cc(C(=O)NCCCN(C)c3ccccc3)c3ccccc3n2)c1,14.6µM*,/,13µM*,/,/,?
COc1ccc(C2Nc3ccccc3C(=O)N2Cc2ccco2)cc1 (stereo not drawn),?,/,12.6µM*,/,/,/
COc1cccc(OC)c1CN1CC[C@@H]2CN(S(C)(=O)=O)[C@@H]2C1,/,/,/,/,/,50.1%
COc1ccc(O)c(-c2[nH]ncc2C(=O)c2ccccc2)c1,-27.7%,-6.9%,-27.4%,23.1µM*,8.5%,0.0%
CCc1cccc(NC(=O)C2CCN(S(=O)(=O)c3c(C)noc3C)CC2)c1,9.3%,-8.1%,-21.9%,-11.3%,26.2%,11.7%
CN(Cc1cccc(F)c1)C(=O)CCNC(=O)Nc1ccccc1,/,/,/,/,/,1.9%
O=C(Nc1ccc(CN2CCS(=O)(=O)CC2)cc1)c1ccc(C(F)(F)F)cc1,?,-1.0%,20.6µM*,-10.1%,?,5.5%
NC(c1ccccc1)c1csc(NC(=O)Nc2ccccc2Oc2ccccc2)n1 (stereo not drawn),?,/,14.6µM*,/,/,?
Cn1nc(C(=O)Nc2ccc(Oc3ccccc3)cc2)c2ccccc2c1=O,/,/,/,/,/,-0.3%
CCCN1Cc2cccc(C(=O)Nc3ccc(CN4CCCC4)cc3)c2C1=O,-3.2%,-0.2%,23.1µM*,16.1%,-2.5%,-14.6%
COC(=O)c1ccccc1NC1=C/C(=N\S(=O)(=O)c2cccs2)c2ccccc2C1=O,3.26µM*,?,5.8µM*,5.17µM*,27.0%,-1.1%
COc1ccc(-c2c(C)nn(-c3ccccc3)c2N)cc1,-27.9%,5.8%,-18.4%,?,-0.3%,-11.0%
Cc1nc2ccc(C(=O)OCC(=O)NC(C)C34CC5CC(CC(C5)C3)C4)cc2nc1C (stereo not drawn),/,/,/,/,/,-9.1%
COc1cc[n+]([O-])cc1[N+](=O)[O-],?,/,2.31µM*,/,/,19.0%
O=C(COC(=O)c1ccc(Br)c([N+](=O)[O-])c1)c1ccc(Br)cc1,/,/,/,/,/,-47.1%
Cc1ccc(N2CCC(N)C2=O)cc1C (stereo not drawn),/,/,/,/,/,32.5%
CN(C)C(CNC(=S)Nc1ccc(Cl)cc1)c1cccnc1 (stereo not drawn),-8.5%,5.4%,-15.3%,0.9%,9.2%,-5.9%
CCc1ccc(CN2CCC(C(=O)Nc3ccc(Oc4cccnc4)cc3)CC2)o1,/,/,/,/,/,44.4%
COc1ccc(C)cc1NC(=O)CCn1nc(-c2cccs2)oc1=O,/,/,/,/,/,28.8%
CCOCCOC1CCN(S(=O)(=O)Cc2ccccc2F)CC1,/,/,/,/,/,48.4%
CCOc1ccc(C2C=C(c3ccc(C)cc3)Nc3nnnn32)cc1 (stereo not drawn),9.2µM*,-1.2%,11.6µM*,-2.8%,13.7%,-20.5%
COc1ccc(-n2ccn(CC(=O)Nc3ccc4c(c3)OCO4)c2=O)cc1,/,/,/,/,/,-53.0%
CCCN1Cc2cccc(C(=O)Nc3c(Cl)cccc3Cl)c2C1=O,/,/,/,/,/,-8.6%
CCc1ccc2occ(CC(=O)Nc3ccc(C)c(C)c3)c2c1,?,/,13µM*,/,/,4.9%

# Source: PubChem BioAssay
